HT1080 IDH1KD tx = toxicity to HT-1080 IDH1 knockdown cells (counter line). HT-1080 IDH1 knockdown viability, ATP luminescence, 48 h. AID 686971. Potency, µM (titrated, usually from 46.1 µM), actives largely listed as cytotoxic. actives 2% (n = 360,000)
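Using the IDH1-knockdown HT-1080 line run in the same batch and compound series as the NT line, viability after 48 h at 37 °C was determined by CellTiter-Glo luminescence and expressed as % activity.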
DT40 TDP1 no CPT = qHTS for Inhibitors of human tyrosyl-DNA phosphodiesterase 1 (TDP1): qHTS in cells in absence of CPT | Potency, µM (top dose mostly 46.2 µM), actives largely listed as inhibitors | actives 15% (n = 420,000) | DT40 Tdp1-/- hTDP1 cells, no CPT, ATP luminescence, 48 h; further: nearly all actives have a fitted effect of over 55% in size
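Stably hTDP1-transfected Tdp1-null chicken DT40 cells were treated with library compounds minus camptothecin and grown for at least 48 hr at 37 °C, after which cellular ATP was quantified by luminescence.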
ALOX12 inh = blocks human arachidonate 12S-lipoxygenase. purified 12hLO, xylenol orange hydroperoxide absorbance. Potency, µM (doses to about 108 µM), most hits filed as inhibitors. actives 1.1% (n = 580,000)
Target sequence (P18054 whole entry, looked up): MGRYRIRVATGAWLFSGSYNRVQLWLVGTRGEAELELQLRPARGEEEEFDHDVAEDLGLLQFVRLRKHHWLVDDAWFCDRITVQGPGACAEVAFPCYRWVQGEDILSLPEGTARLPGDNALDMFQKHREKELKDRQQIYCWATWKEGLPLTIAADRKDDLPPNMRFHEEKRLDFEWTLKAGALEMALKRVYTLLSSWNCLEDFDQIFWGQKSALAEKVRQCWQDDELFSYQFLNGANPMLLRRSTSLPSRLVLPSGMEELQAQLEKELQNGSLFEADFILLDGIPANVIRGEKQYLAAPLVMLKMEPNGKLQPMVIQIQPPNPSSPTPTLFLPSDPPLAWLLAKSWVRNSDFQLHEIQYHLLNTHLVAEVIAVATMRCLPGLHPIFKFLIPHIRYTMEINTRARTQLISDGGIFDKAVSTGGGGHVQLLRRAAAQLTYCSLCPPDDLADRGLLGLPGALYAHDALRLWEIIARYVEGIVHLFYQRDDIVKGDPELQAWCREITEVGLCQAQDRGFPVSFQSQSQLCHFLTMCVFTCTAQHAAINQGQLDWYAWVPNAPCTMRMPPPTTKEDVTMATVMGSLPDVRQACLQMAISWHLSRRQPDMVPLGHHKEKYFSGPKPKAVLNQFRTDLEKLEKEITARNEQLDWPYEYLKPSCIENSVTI
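Purified human 12hLO at 150 nM in 25 mM Hepes, 0.01% Triton X-100, pH 7.0, preincubated 15 min at room temperature with compound. Reaction started with 40 uM arachidonic acid, 30 min at room temperature. Hydroperoxide measured by Fe-xylenol orange, 573/405 nm absorbance ratio.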
DT40 TDP1 CPT = DT40-hTDP1 cell growth loss with CPT | chicken DT40 Tdp1-/-;hTDP1 cells + 20 nM CPT, ATP luminescence, 48 h | Potency, µM (top dose mostly 46.2 µM), hits mostly inhibitors | actives 12% (n = 420,000); further: nearly all actives have a fitted effect of over 55% in size
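Chicken DT40 Tdp1-/- cells complemented with human TDP1, 400 cells/well, exposed to compounds plus 20 nM camptothecin for at least 48 h at 37 C; viability read as ATP content by CellTiter-Glo luminescence.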
IL-1B inflam inh = inflammasome signaling inhibition, IL-1 beta readout | THP-1 LPS/ATP IL-1B secretion, AlphaLISA, 16 h; stronger effect = lower value | activity change, % at 57.5 µM | actives 4.7% (n = 360,000) | AID 743279; in the data active means activity change below about -50%; inconclusive means mostly about -30% to -49%
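THP-1 cells pretreated 1 hr with compounds (up to 57.5 uM final), then stimulated with LPS (250 ng/mL final) plus ATP (1.25 mM final); secreted IL-1B measured by AlphaLISA after 16 hr, decreased signal indicating inhibition.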
HT1080NT lethal = kills 2HG-producing HT-1080-NT fibrosarcoma cells | HT-1080-NT fibrosarcoma viability, CellTiter-Glo ATP luminescence, 48 h | Potency, µM (doses to about 46.1 µM), hits mostly cytotoxic | actives 1.6% (n = 360,000);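 further: NT is the 2HG producing partner of a matched IDH1 knockdown line; nearly all actives have a fitted effect of over 55% in size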
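Fibrosarcoma NT cells, 750 per well in 5% FBS RPMI, were exposed to compound for 48 hours. Viability: CellTiter-Glo luminescence.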
Of the large screens only hits and unclear results are named; the others gave an inactive call. The full list was thinned out, with hits kept by preference. Unless noted, the call rests on the fitted dose curve; in most records, active means well fitted curve in the direction sought with a large enough effect; inconclusive means small, poorly fitted or top-dose-only effect, or another doubt; inactive means no such curve, though single readings can be large; an effect the other way counts as inactive or inconclusive.

C=CCn1c(=O)[nH]c2cc(C(=O)N3CCN(c4cccc(Cl)c4)CC3)ccc2c1=O	DT40 TDP1 no CPT 7.3µM, ALOX12 inh inconclusive, DT40 TDP1 CPT 9.2µM
COc1ccccc1N1CCN(C(c2ccc(Cl)cc2)c2nnc(-c3cccc(F)c3)o2)CC1 (stereo unspecified)	DT40 TDP1 no CPT inconclusive, DT40 TDP1 CPT inconclusive (no result: HT1080 IDH1KD tx, IL-1B inflam inh, HT1080NT lethal)
COCCn1c(=O)[nH]c2cc(C(=O)N3CCN(c4cccc(Cl)c4)CC3)ccc2c1=O	DT40 TDP1 no CPT 9.2µM, DT40 TDP1 CPT 23µM
Brc1ccc2[nH]c3c(NCc4ccccn4)ncnc3c2c1	HT1080 IDH1KD tx 16µM, DT40 TDP1 no CPT inconclusive, DT40 TDP1 CPT inconclusive, HT1080NT lethal inconclusive (no result: IL-1B inflam inh)
N#Cc1c(N)nc2c(c1-c1ccc(Cl)cc1)CCCC2	none (no result: HT1080 IDH1KD tx, DT40 TDP1 no CPT, DT40 TDP1 CPT, IL-1B inflam inh, HT1080NT lethal)
CSc1ccc(/C=C2\C=Cc3ccc([N+](=O)[O-])cc32)cc1	DT40 TDP1 no CPT 11.2µM, DT40 TDP1 CPT inconclusive (no result: HT1080 IDH1KD tx, ALOX12 inh, IL-1B inflam inh, HT1080NT lethal)
Cc1ccc(NC(=O)CCC(=O)N/N=C/c2ccc(O)cc2O)cc1	HT1080 IDH1KD tx inconclusive, DT40 TDP1 no CPT 16.4µM, ALOX12 inh inconclusive, DT40 TDP1 CPT 14.6µM, HT1080NT lethal inconclusive
COc1cc2c(cc1OC)CN(C(=O)c1ccc3nc[nH]c3c1)CC2	HT1080 IDH1KD tx 12µM, DT40 TDP1 no CPT 3.3µM, DT40 TDP1 CPT 3.3µM, HT1080NT lethal 10µM
CC(OC(=O)c1ccc2c(c1)NC(=O)CS2)C(=O)Nc1cccc(C#N)c1 (stereo unspecified)	none (no result: HT1080 IDH1KD tx, DT40 TDP1 no CPT, DT40 TDP1 CPT, IL-1B inflam inh, HT1080NT lethal)
COc1ccc(-c2nc3c(C#N)c[nH]n3c2NC2CCCCC2)c(OC)c1	DT40 TDP1 no CPT inconclusive, DT40 TDP1 CPT inconclusive (no result: HT1080 IDH1KD tx, IL-1B inflam inh, HT1080NT lethal)
Cc1cccc(N(C)c2nc3ccc(C(=O)c4ccccc4)cc3n3c(C)nnc23)c1	DT40 TDP1 no CPT 21µM, DT40 TDP1 CPT inconclusive (no result: HT1080 IDH1KD tx, IL-1B inflam inh, HT1080NT lethal)
CCOC(=O)C1=C(C)N(C)C(=O)NC1c1ccc(Br)s1 (stereo unspecified)	none (no result: HT1080 IDH1KD tx, DT40 TDP1 no CPT, DT40 TDP1 CPT, IL-1B inflam inh, HT1080NT lethal)
CC1=C(C(=O)N2CCCCC2)C(c2ccc(C)cc2)C2=C(CC(C)(C)CC2=O)N1 (stereo unspecified)	none (no result: HT1080 IDH1KD tx, DT40 TDP1 no CPT, DT40 TDP1 CPT, IL-1B inflam inh, HT1080NT lethal)
Cn1c(=O)c2c(nc(CN3CCN(C(c4ccccc4)c4ccccc4)CC3)n2CCCO)n(C)c1=O	DT40 TDP1 no CPT 20.6µM, DT40 TDP1 CPT inconclusive
Cc1ccc(NC(=O)CSc2cn(CC(=O)N3CCCC3)c3ccccc23)cc1Cl	DT40 TDP1 no CPT inconclusive, DT40 TDP1 CPT 25.9µM (no result: HT1080 IDH1KD tx, IL-1B inflam inh, HT1080NT lethal)
O=C1c2cnc3nc(SCc4cccc(Cl)c4)nn3c2CC2c3ccccc3CCN12 (stereo unspecified)	DT40 TDP1 no CPT 20.6µM, DT40 TDP1 CPT 14.6µM
O=C(c1ccc2c(=O)n3c(nc2c1)CCCCC3)N1CCN(c2cccc(Cl)c2)CC1	DT40 TDP1 no CPT 23.1µM, DT40 TDP1 CPT 18.4µM
CCOC(=O)c1c(-c2cccs2)csc1NC(=O)CC(C)C	DT40 TDP1 no CPT 20.6µM, DT40 TDP1 CPT 18.4µM
COc1ccc(CC(=O)Nc2nc(C)cs2)cc1	none
Cc1ccc(NC(=O)/C(C#N)=C/c2ccc(C)o2)cc1	none (no result: HT1080 IDH1KD tx, IL-1B inflam inh, HT1080NT lethal)
O=C(CC1NC(=O)NC1=O)Nc1ccc(Cl)cc1 (stereo unspecified)	ALOX12 inh inconclusive
COc1ccc(OC)c(S(=O)(=O)Nc2ccc(O)c3ccccc23)c1	HT1080 IDH1KD tx inconclusive, DT40 TDP1 no CPT 3.26µM, ALOX12 inh inconclusive, DT40 TDP1 CPT 2.06µM, HT1080NT lethal 23.1µM
Cc1nc2c(c(=O)[nH]1)C(c1ccc(OCc3cccc(Cl)c3)cc1)CC(=O)N2 (stereo unspecified)	none (no result: HT1080 IDH1KD tx, DT40 TDP1 no CPT, DT40 TDP1 CPT, IL-1B inflam inh, HT1080NT lethal)
COc1ccc(/C=C2\CCCC3C2=NN(C(=O)CSc2n[nH]c(N)n2)C3c2ccc(OC)cc2)cc1 (stereo unspecified)	HT1080 IDH1KD tx inconclusive, DT40 TDP1 no CPT inconclusive, DT40 TDP1 CPT 23µM, HT1080NT lethal inconclusive
CCOc1ccc(CCN2C(=O)C(=O)N([C@@H](Cc3ccc(O)cc3)CN3CCC[C@H]3CN3C(=O)C(=O)NC[C@@H]3Cc3ccc(O)cc3)C[C@@H]2Cc2ccc(O)cc2)cc1	none
O=C(Cn1cc(S(=O)(=O)Cc2cccc(Cl)c2)c2ccccc21)Nc1ccccc1C(F)(F)F	DT40 TDP1 no CPT inconclusive, DT40 TDP1 CPT 13µM (no result: HT1080 IDH1KD tx, IL-1B inflam inh, HT1080NT lethal)
CCOc1ccccc1NC(=O)COc1coc(CN2CCCc3ccccc32)cc1=O	DT40 TDP1 no CPT inconclusive, DT40 TDP1 CPT inconclusive
O=[N+]([O-])c1ccc2c(c1)C=C/C2=C/c1ccccc1	DT40 TDP1 no CPT 17.8µM, DT40 TDP1 CPT 12.6µM (no result: HT1080 IDH1KD tx, ALOX12 inh, IL-1B inflam inh, HT1080NT lethal)

Screening data (PubChem)
